# Measured values as given in PubChem BioAssay AID1259343 (VanderVen Lab, College of Veterinary Medicine, Cornell …, 2017).
# About 2,900 (47%) of roughly 6,200 compounds were called active. Cut-off read from the data, not from the text of the source: active = inhibition above about 50%; inactive = the rest. The set was probably picked from earlier hits. Some of the results follow.
# Assay: Mycobacterium tuberculosis growth inhibition, primary screen (AID 1259343)
# Details: inhibition: at 10 µM, active compounds read high; outcome: 10 uM
row,SMILES,inhibition
1,C=Cc1ccc(Cn2c(C)c(C(=O)Nc3ccc(OC)c(OC)c3)sc2=O)cc1,-5.14% (inactive)
2,Cc1ccc(C=NNC(=S)NC(C)C)o1,54.2% (active)
3,CC(C)(Cc1ccc2ccccc2c1)NC[C@@H](O)COc1cccc(Cl)c1C#N,87.4% (active)
4,CCc1cc(OCCCCn2cnc3ccccc3c2=O)ccc1Cl,64.6% (active)
5,CC(=O)N[C@@H]1C[C@H](Cc2ccccc2)O[C@H](c2ccc(Cl)cc2)C1,61% (active)
6,COc1ccc2c(C)nc(N=C(N)N)nc2c1,38.5% (inactive)
7,CCOC(=O)c1nn(-c2cccc(C)c2)c(=O)c2c(N)scc12,89.5% (active)
8,O=C(NCCC1CC2CCC1C2)c1ccc(N2CCOCC2)nc1 (stereo not given),5.89% (inactive)
9,O=C(CCc1nnc(Cc2ccc(-c3ccccc3)cc2)o1)NCCc1ccccn1,50.7% (active)
10,COC(=O)c1ccc(CSC(=S)N(C)C)cc1,82.1% (active)
11,CC(Cn1cccn1)NC(=O)c1ccc(Br)o1 (stereo not given),22.1% (inactive)
12,O=C(NN=Cc1ccccc1O)c1cc(C23CC4CC(CC(C4)C2)C3)[nH]n1,28.4% (inactive)
13,COc1ccc(N=C(Nc2ccc(OC)cc2)SC)cc1,74.3% (active)
14,O=C(Nc1ccc(-c2ccco2)cc1)C1CCCN(C(=O)CCc2cccs2)C1 (stereo not given),inactive
15,O=C(NC(=S)NCc1ccccc1)C1CCCCC1,-4.74% (inactive)
16,O=C(O)C1Nc2ccc(Br)cc2C2C=CCC12 (stereo not given),84.2% (active)
17,Nc1ncc(Cc2ccc(F)cc2)s1,93% (active)
18,NC(=S)NN=Cc1ccc(Cl)cc1Cl,86% (active)
19,COc1ccccc1N1C(=O)CC(SC(N)=N/N=C(C)\C=C\c2ccc(N(C)C)cc2)C1=O (stereo not given),-2.66% (inactive)
20,O=C(Oc1ccc2oc(=O)sc2c1)C1CCCCC1,75.1% (active)
21,Cc1cccc(C2CC(C(=O)N(C)Cc3ccco3)CN(Cc3cccc(F)c3)C2)c1 (stereo not given),54.6% (active)
22,O=[N+]([O-])c1cc(NC(=S)NC2CCCCC2)ccc1Cl,99.3% (active)
23,O=c1c2c3nc4ccccc4nc3n(C3CCCC3)c2ncn1Cc1ccco1,-15.8% (inactive)
24,Cn1nc([N+](=O)[O-])nc1Oc1ccc(Br)cc1,68.9% (active)
25,CC(CCc1ccccc1)NC(=O)NCCC1CCCC1 (stereo not given),-6.93% (inactive)
26,CCc1ccc(NC(=O)CSc2nc(=O)n3ccccc3n2)cc1,-1.93% (inactive)
27,CNC(=O)c1ccc(N(C)Cc2ccc(Cl)s2)nc1,18.8% (inactive)

row,SMILES,inhibition
1,CCC1CCCCN1C(=O)c1ccc(-c2cccc(Cl)c2)s1 (stereo not given),81.8% (active)
2,CCc1cc(=O)[nH]c(-n2nc(C)cc2NC(=O)c2cccc([N+](=O)[O-])c2)n1,102% (active)
3,Cc1cc(C(=O)N(CCCN(C)C)c2nc3ccc(Cl)cc3s2)nn1C,30.6% (inactive)
4,Cc1ccc(-c2ccc(C3=CC(C)(C)OC3=O)cc2)cc1,43.7% (inactive)
5,O=C(NNC(=O)C1COc2ccccc2O1)c1cccc(C(F)(F)F)c1 (stereo not given),-52.4% (inactive)
6,CNc1nnc(SCc2cccc(Cl)c2)s1,23.8% (inactive)
7,Nc1ccc(Cl)c(Cl)c1,85.7% (active)
8,COc1ccc(CC2CCN(S(=O)(=O)c3ccc(Cl)cc3)CC2)cc1,56.9% (active)
9,CCc1c(C)nc(-n2nc(C)cc2NC(=O)/C=C/c2ccc(OC)c(OC)c2)[nH]c1=O,99.3% (active)
10,CC(C)C(=O)Nc1sc2c(c1-c1nc3ccccc3s1)CCN(C(C)C)C2,95.2% (active)
11,CCCCC(CC)CNc1ncnc2sccc12 (stereo not given),59.1% (active)
12,Brc1cccc(N2CCC(CNc3ncccn3)C2)c1 (stereo not given),90.2% (active)
13,Nc1ccc2oc(-c3cccc(I)c3)nc2c1,60.4% (active)
14,Cc1ccc(C(=O)O)cc1OCc1csc(Br)c1,7.03% (inactive)
15,Cn1c(COc2cccc3ccccc23)nc2ccccc21,-3.53% (inactive)
16,Cc1sc2ncnc(NC3CCCCC3C)c2c1C (stereo not given),84.5% (active)
17,Nc1ccc(S(=O)(=O)Nc2ccnn2-c2ccccc2)cc1,55.2% (active)
18,CC(C)(C)c1csc(NC(=O)c2ccc(Cl)s2)n1,-24% (inactive)
19,COc1ccc(Nc2nc3cc(Cl)ccc3o2)cc1Cl,21.2% (inactive)
20,CC(C)Oc1ccc(Nc2nccc3[nH]c(-c4ccccc4)cc23)cc1,92.6% (active)
21,O=C(Nc1cccc(-c2nc3c(s2)CCCC3)c1)C1CC1,7.39% (inactive)
22,O=c1c(Oc2ccc(Cl)cc2)coc2cc(O)ccc12,33.2% (inactive)
23,c1ccc(N=c2scc(-c3ccccc3)n2CC2CCCO2)cc1 (stereo not given),20.4% (inactive)
24,Cc1ccc(C)c(C(C)CNC(=O)c2cnccn2)c1 (stereo not given),21.5% (inactive)
25,COCC(C)NC(=O)C12CCC(C)(C(=O)O1)C2(C)C (stereo not given),100% (active)
26,COc1cc(C(CC(=O)c2ccc(Cl)cc2)SCCO)cc(OC)c1OC (stereo not given),7.8% (inactive)
27,OC(c1ccccc1)c1nc(/C=C/c2ccccc2)cs1 (stereo not given),47.4% (inactive)

row,SMILES,inhibition
1,CC(C)c1ccc(OP(N)(=O)Oc2ccccc2F)cc1 (stereo not given),12.2% (inactive)
2,CC1(C)Oc2ccc(NC(=O)c3ccnc(NC4CC4)c3)cc2O1,-11.8% (inactive)
3,CCOC(C)C(=O)Nc1nc2c(s1)CC(c1ccccc1)CC2 (stereo not given),35.4% (inactive)
4,CN(c1cccc(O)c1)S(=O)(=O)c1cc(Cl)sc1Cl,-2.74% (inactive)
5,CCNC(=O)c1ccc([N+](=O)[O-])o1,15.7% (inactive)
6,c1ccc2sc(CSc3nc4ccccc4s3)nc2c1,95.9% (active)
7,O=C1CSC(=NN=Cc2cc(Br)ccc2O)N1,102% (active)
8,COc1ccccc1Nc1nnc(SCC(=O)c2ccc(O)c(O)c2)s1,83.9% (active)
9,COc1ccccc1CCNc1nncc(-c2ccccc2)n1,inactive
10,c1csc(-c2noc(CSc3nc4ccccc4o3)n2)c1,100% (active)
11,CC(NC(=O)NC(=O)N(C1CCCCC1)S(C)(=O)=O)C1CC2CCC1C2 (stereo not given),79.8% (active)
12,O=C(Nc1nc2ccc3ccccc3c2s1)c1ccccc1,61.4% (active)
13,N#Cc1cccc(OCc2noc(-c3ccsc3)n2)c1,34.2% (inactive)
14,Cc1nonc1CN(C)C(=O)c1coc(COc2cccc(C(F)(F)F)c2)n1,22.3% (inactive)
15,CC(Nc1ccc(OCC(F)(F)F)cc1)C(=O)Nc1ccc(Cl)cn1 (stereo not given),97% (active)
16,O=C(NS(=O)(=O)c1ccc2c(c1)OCCCO2)c1ccc(F)cc1,-7.16% (inactive)
17,COc1cc(C=NN=c2sc3ccccc3n2C)cc(OC)c1O,68.8% (active)
18,CC(C)n1cc(CN2CCC(C(=O)Nc3cccc(-c4cccc(Cl)c4)c3)CC2)cn1,46.3% (inactive)
19,CC(C)Oc1ccc(CNC(=O)c2ccco2)cc1F,99.8% (active)
20,CCOC(=O)COc1ccc2c(=O)c(-c3ccccc3)c(C)oc2c1,41.9% (inactive)
21,Cc1cc(NC(=O)C(C)(C)CCl)n(-c2nc(C)c(C)c(=O)[nH]2)n1,101% (active)
22,O=C(Nc1ccc2c(c1)Cc1ccccc1-2)C1CCCO1 (stereo not given),81.9% (active)
23,C=CCNC(=O)CSc1nnc(-c2cccs2)o1,99.4% (active)
24,COc1ccc(C2=NOC(c3ccc(C)cc3)C2)cc1 (stereo not given),22.2% (inactive)
25,Cc1cc(=O)[nH]c(-n2nc(C)cc2NC(=O)C2c3ccccc3Oc3ccccc32)n1,100% (active)
26,Cc1cc(NC(=O)COc2ccc(Cl)cc2Cl)n(-c2nc(C)c(C)c(=O)[nH]2)n1,-28.7% (inactive)
27,CC(C)OC(=O)c1ccc(COc2ccc(C(C)(C)C)cc2)o1,75.8% (active)

row,SMILES,inhibition
1,Fc1ccccc1-c1noc2nc(OCc3ccccn3)ccc12,90.2% (active)
2,FC(F)(F)c1ccc(Oc2ccc3c(C4CC4)noc3n2)cn1,92.3% (active)
3,O=c1cc(CSc2ccc(Cl)cc2)nc2nc[nH]n12,30% (inactive)
4,CCOC(=O)CCCNC(=O)CSc1n[nH]c(-c2ccc(Br)cc2)n1,74.5% (active)
5,C=CCN1C(=O)NC(=O)/C(=C/c2ccc(OCc3ccccc3F)cc2)C1=O,37.1% (inactive)
6,COc1ccc(-c2noc(CSc3nnnn3C3CCCC3)n2)cc1,41% (inactive)
7,CSc1nc2ccc(N=Cc3c[nH]c4ccccc34)cc2s1,95.1% (active)
8,CCOc1ccccc1OCCOc1ccccc1,27.6% (inactive)
9,Cc1ccc(-c2nsc(C(=O)N3CCCC(C)C3)c2N)cc1 (stereo not given),47.8% (inactive)
10,Cc1cc(=O)[nH]c(-n2nc(C)cc2NC(=O)c2cc(C(F)(F)F)cc(C(F)(F)F)c2)n1,98.3% (active)
11,COc1ccc(-c2cc(Nc3ccc(NC(=O)OC(C)(C)C)cc3)ncn2)cc1,4.04% (inactive)
12,O=C(CN1CCc2ccccc21)NC(=O)NCc1ccccc1,20.7% (inactive)
13,O=c1cc(-c2ccc(F)cc2)[nH]n1-c1nc2ccccc2[nH]1,75.6% (active)
14,COc1ccc(-c2nn(-c3ccccc3)cc2CN2CCN(c3cnccn3)CC2)c(F)c1,62.9% (active)
15,CCN1CC(=Cc2cc(C)n(C3CC3)c2C)C(=O)C(=Cc2cc(C)n(C3CC3)c2C)C1,30.3% (inactive)
16,O=c1[nH]c(=S)[nH]c2nc(-c3cccs3)cc(C(F)(F)F)c12,34.4% (inactive)
17,CN(Cc1cccs1)C(=O)c1cc2c(cc1O)CCCC2,67.8% (active)
18,CCCCn1c(C2CCCCC2)nc2oc3ccccc3c(=O)c2c1=O,-33.2% (inactive)
19,CN(C)c1ccc(C=Cc2ccc3c4ccccc4ccc3[n+]2-c2ccccc2)cc1,-1.83% (inactive)
20,CCc1c(C)nc(-n2nc(C)cc2NC(=O)c2cccc([N+](=O)[O-])c2C)[nH]c1=O,102% (active)
21,COC(=O)CSc1ncnc2c1nnn2Cc1ccc(F)cc1,-38.1% (inactive)
22,CC(=O)c1ccc(OCCOc2ccc(C#N)cc2)cc1,101% (active)
23,Clc1ccc(-c2csc3ncnc(Sc4nnnn4C4CC4)c23)cc1,-14.2% (inactive)
24,O=C(NC1CCCCC1)c1ccc(C(F)(F)F)nc1,57.1% (active)
